Reference: PMC5540273 (PLoS ONE, 2017)

Columns and labels:
Settings in all cases: concentration: 1 μM,replicates: in singlicate; n = 1
[1] = tested on: CDC2L2
[2] = tested on: T1, CDC2L5
T1 construct: gene CDK13

[3] = tested on: T2, CDK11
T2 construct: gene CDK19

[4] = tested on: CDK2
[5] = tested on: CDK3
[6] = tested on: CDK4-cyclinD1
[7] = tested on: CDK4-cyclinD3
[8] = tested on: CDK4
[9] = tested on: CDK5
[10] = tested on: CDK7
[11] = tested on: CDK8
[12] = tested on: CDK9
[13] = tested on: CDKL1
[14] = tested on: CDKL2
[15] = tested on: CDKL3
[16] = tested on: CDKL5
[17] = tested on: CHEK1
[18] = tested on: CHEK2
[19] = tested on: CIT
[20] = tested on: CLK1
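Further: KINOMEscan kinase panel screen.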

Row | Compound | %Inh [1] [%] | %Inh [2] [%] | %Inh [3] [%] | %Inh [4] [%] | %Inh [5] [%] | %Inh [6] [%] | %Inh [7] [%] | %Inh [8] [%] | %Inh [9] [%] | %Inh [10] [%] | %Inh [11] [%] | %Inh [12] [%] | %Inh [13] [%] | %Inh [14] [%] | %Inh [15] [%] | %Inh [16] [%] | %Inh [17] [%] | %Inh [18] [%] | %Inh [19] [%] | %Inh [20] [%]
1 | NC(=O)c1ccc(-c2cc3ncnc(SCC(=O)O)c3s2)cc1 | 0 | 0 | 0 | 0 | 0 | 1 | 0 | 0 | 18 | 58 | 0 | 72 | 7 | 0 | 0 | 0 | 0 | 0 | 3 | 82
2 | Cc1cccc(-c2nc(Nc3ccncc3)c3sccc3n2)n1 [GW869641] | 0 | 11 | 8 | 3 | 0 | 0 | 24 | 23 | 14 | 44 | 8 | 11 | 22 | 0 | 15 | 31 | 0 | 0 | 96.6 | 4
3 | CCOC(=O)N1CCC(n2cnc(-c3ccc(F)cc3)c2-c2ccnc(N)n2)CC1 [SB-219952] | 23 | 30 | 29 | 0 | 0 | 24 | 6 | 32 | 0 | 30 | 22 | 0 | 7 | 0 | 30 | 13 | 0 | 2 | 41 | 0
4 | NC(=O)Nc1sc(-c2ccc(F)cc2)cc1C(N)=O [GW789449] | 0 | 14 | 0 | 0 | 17 | 30 | 0 | 0 | 0 | 19 | 46 | 0 | 27 | 17 | 10 | 0 | 0 | 69 | 27 | 9
5 | CCCC(=O)Nc1n[nH]c2ncccc12 [SB-601436] | 0 | 0 | 0 | 0 | 1 | 0 | 0 | 0 | 0 | 0 | 0 | 0 | 0 | 0 | 0 | 0 | 0 | 0 | 0 | 2
6 | Cc1ccc(CC(=O)N2CCc3cc(-c4cn(C)c5ncnc(N)c45)ccc32)cc1 [GSK2634758] | 21 | 0 | 72 | 5 | 0 | 0 | 0 | 26 | 10 | 1 | 83 | 0 | 8 | 0 | 0 | 0 | 1 | 17 | 19 | 13
7 | Cn1ccc2ncnc(Oc3ccc(NC(=O)Nc4cncc(C(F)(F)F)c4)c(Cl)c3)c21 | 0 | 51 | 97.7 | 0 | 0 | 0 | 0 | 0 | 0 | 0 | 95 | 0 | 0 | 0 | 0 | 0 | 0 | 9 | 44 | 0
8 | Cn1cc(-c2cccc3c(N)c(C(N)=O)nnc23)cn1 | 7 | 10 | 19 | 17 | 30 | 8 | 7 | 0 | 3 | 26 | 33 | 0 | 32 | 12 | 7 | 0 | 0 | 0 | 10 | 74
9 | OCCn1cc(-c2cnc3nnn(Cc4ccc5ncccc5c4)c3n2)cn1 | 0 | 0 | 0 | 0 | 5 | 0 | 0 | 0 | 0 | 15 | 0 | 8 | 0 | 0 | 10 | 0 | 0 | 6 | 0 | 16
10 | O=C(Nc1cccc(Oc2ccc3nccn3n2)c1)Nc1cccc(C(F)(F)F)c1 | 6 | 13 | 98.7 | 0 | 32 | 33 | 0 | 0 | 0 | 0 | 90.9 | 0 | 0 | 62 | 0 | 4 | 0 | 0 | 99.9 | 31
11 | CN1CCN(CCCNc2nccc(-c3c(-c4ccc(F)cc4)nn4cc(C(N)=O)ccc34)n2)CC1 [GW622475] | 17 | 0 | 40 | 0 | 18 | 0 | 0 | 20 | 0 | 0 | 19 | 3 | 5 | 31 | 92.6 | 0 | 0 | 1 | 95.2 | 19
